This passage reports inhibition results from ChEMBL document CHEMBL1961873, “Compounds: GSK PKIS; Assays: Nanosyn kinase panel” (2012).

For test [1], the target named is Tyrosine-protein kinase Fer (Homo sapiens) (UniProt P16591). As to conditions: at 1 µM.
In test [2] the target is Tyrosine-protein kinase Fes/Fps (Homo sapiens) (UniProt P07332). The conditions noted are these: at 0.1 µM.
The target is the same in test [3]. As to conditions: at 1 µM.
Test [4] has as its target Fibroblast growth factor receptor 1 (Homo sapiens) (UniProt P11362). The conditions noted are these: at 0.1 µM.
Test [5] has the same target. As to conditions: at 1 µM.
The target of test [6] is Fibroblast growth factor receptor 2 (Homo sapiens) (UniProt P21802). The conditions noted are these: at 0.1 µM.
The target is the same in test [7]. As to conditions: at 1 µM.
For test [8], the target named is Fibroblast growth factor receptor 3 (Homo sapiens) (UniProt P22607). As to conditions: at 0.1 µM.
Test [9] shares this target. The conditions noted are these: at 1 µM.
Test [10] deals with Fibroblast growth factor receptor 4 (Homo sapiens) (UniProt P22455). The conditions noted are these: at 0.1 µM.
The target is the same in test [11]. The conditions noted are these: at 1 µM.
In test [12] the target is Tyrosine-protein kinase Fgr (Homo sapiens) (UniProt P09769). As to conditions: at 0.1 µM.
The target is the same in test [13]. The conditions noted are these: at 1 µM.
Test [14] concerns the target Vascular endothelial growth factor receptor 1 (Homo sapiens) (UniProt P17948). The conditions noted are these: at 0.1 µM.
For test [15] the target is unchanged. As to conditions: at 1 µM.
For test [16], the target named is Receptor-type tyrosine-protein kinase FLT3 (Homo sapiens) (UniProt P36888). As to conditions: at 0.1 µM.
For test [17] the target is unchanged. The conditions noted are these: at 1 µM.
For test [18], the system named is T1, Receptor-type tyrosine-protein kinase FLT3 (Homo sapiens), P36888 [D835Y].
T1 sequence (whole entry): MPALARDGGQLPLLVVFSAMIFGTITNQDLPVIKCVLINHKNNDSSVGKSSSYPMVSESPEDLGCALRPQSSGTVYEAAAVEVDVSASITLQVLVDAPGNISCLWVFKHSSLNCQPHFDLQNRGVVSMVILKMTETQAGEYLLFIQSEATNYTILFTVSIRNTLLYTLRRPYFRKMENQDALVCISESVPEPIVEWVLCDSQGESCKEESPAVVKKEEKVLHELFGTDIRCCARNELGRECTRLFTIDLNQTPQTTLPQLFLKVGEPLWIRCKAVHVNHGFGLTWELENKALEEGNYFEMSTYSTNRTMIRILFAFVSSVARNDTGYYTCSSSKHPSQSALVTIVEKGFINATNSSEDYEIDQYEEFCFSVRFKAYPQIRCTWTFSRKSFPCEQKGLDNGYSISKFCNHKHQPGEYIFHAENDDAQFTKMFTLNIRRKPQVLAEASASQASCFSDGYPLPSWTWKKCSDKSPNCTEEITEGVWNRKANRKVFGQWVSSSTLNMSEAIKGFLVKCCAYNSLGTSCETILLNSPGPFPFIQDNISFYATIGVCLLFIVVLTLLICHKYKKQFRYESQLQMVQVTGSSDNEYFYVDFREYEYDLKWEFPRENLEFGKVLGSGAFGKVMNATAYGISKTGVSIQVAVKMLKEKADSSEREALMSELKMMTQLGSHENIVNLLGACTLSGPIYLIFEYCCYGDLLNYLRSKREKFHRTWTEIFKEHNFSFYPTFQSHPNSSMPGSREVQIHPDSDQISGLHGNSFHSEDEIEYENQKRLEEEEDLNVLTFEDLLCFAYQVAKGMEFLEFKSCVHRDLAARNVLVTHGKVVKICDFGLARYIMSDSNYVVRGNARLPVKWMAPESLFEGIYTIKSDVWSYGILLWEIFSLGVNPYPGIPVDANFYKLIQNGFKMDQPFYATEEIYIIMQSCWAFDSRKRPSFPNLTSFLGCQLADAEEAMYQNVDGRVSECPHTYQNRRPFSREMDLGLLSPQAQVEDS
As to conditions: at 0.1 µM.

The target of test [19] is Non-receptor tyrosine-protein kinase TYK2 (Homo sapiens) (UniProt P29597). As to conditions: at 1 µM.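 Further: values are mean percent inhibition of TYK2 kinase.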
Test [20] concerns the target T2, Tyrosine-protein kinase receptor TYRO3 (Homo sapiens) (UniProt Q06418).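 Further: reported percentages are averaged inhibition values of TYRO3 kinase activity.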
T2 sequence (whole entry): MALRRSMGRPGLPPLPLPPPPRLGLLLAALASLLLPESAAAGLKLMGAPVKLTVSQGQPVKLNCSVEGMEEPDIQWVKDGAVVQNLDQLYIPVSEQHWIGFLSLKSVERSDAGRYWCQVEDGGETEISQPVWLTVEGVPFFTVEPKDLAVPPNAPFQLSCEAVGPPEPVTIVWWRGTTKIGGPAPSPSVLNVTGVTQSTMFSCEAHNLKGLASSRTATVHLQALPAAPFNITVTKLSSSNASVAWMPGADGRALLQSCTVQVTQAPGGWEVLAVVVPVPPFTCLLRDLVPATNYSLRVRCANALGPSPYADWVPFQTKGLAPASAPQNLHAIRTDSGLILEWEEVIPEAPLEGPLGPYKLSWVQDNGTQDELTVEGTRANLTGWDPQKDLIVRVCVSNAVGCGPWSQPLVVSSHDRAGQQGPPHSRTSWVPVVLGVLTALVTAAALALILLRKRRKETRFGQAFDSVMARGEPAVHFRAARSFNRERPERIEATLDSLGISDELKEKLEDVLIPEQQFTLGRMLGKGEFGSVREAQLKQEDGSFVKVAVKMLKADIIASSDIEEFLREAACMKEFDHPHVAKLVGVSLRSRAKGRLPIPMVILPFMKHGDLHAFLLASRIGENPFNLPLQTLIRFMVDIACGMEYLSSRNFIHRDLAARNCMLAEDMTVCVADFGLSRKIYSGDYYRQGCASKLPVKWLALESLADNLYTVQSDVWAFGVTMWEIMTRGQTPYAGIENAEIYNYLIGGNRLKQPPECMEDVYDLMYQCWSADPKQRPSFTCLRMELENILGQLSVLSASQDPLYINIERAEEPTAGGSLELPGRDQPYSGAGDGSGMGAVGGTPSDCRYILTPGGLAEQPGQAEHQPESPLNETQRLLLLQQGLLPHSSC
The conditions noted are these: at 0.1 µM.

Chain of Tyrosine-protein kinase Fer (Homo sapiens) (P16591 whole entry, looked up): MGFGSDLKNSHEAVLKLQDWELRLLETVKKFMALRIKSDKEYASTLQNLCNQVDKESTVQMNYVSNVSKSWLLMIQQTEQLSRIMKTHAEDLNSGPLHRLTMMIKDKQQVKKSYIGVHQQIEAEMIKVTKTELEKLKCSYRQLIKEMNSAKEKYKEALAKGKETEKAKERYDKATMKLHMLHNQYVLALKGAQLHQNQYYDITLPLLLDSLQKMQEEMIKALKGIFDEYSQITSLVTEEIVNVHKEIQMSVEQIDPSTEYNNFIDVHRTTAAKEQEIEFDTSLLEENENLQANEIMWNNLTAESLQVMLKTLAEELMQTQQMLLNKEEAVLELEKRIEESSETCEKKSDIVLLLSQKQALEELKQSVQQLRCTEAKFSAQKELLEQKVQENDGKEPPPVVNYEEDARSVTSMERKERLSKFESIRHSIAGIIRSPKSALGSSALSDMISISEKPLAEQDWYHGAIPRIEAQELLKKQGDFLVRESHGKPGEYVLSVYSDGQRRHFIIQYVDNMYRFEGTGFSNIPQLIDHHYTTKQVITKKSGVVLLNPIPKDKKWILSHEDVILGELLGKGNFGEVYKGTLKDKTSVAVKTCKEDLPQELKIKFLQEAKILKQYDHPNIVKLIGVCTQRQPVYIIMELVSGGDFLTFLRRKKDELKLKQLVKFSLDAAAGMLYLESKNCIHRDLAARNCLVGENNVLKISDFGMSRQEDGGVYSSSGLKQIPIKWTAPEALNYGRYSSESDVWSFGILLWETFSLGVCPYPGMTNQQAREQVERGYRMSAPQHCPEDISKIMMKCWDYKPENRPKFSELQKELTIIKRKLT
Chain of Fibroblast growth factor receptor 3 (Homo sapiens) (P22607 23-806 limits assumed): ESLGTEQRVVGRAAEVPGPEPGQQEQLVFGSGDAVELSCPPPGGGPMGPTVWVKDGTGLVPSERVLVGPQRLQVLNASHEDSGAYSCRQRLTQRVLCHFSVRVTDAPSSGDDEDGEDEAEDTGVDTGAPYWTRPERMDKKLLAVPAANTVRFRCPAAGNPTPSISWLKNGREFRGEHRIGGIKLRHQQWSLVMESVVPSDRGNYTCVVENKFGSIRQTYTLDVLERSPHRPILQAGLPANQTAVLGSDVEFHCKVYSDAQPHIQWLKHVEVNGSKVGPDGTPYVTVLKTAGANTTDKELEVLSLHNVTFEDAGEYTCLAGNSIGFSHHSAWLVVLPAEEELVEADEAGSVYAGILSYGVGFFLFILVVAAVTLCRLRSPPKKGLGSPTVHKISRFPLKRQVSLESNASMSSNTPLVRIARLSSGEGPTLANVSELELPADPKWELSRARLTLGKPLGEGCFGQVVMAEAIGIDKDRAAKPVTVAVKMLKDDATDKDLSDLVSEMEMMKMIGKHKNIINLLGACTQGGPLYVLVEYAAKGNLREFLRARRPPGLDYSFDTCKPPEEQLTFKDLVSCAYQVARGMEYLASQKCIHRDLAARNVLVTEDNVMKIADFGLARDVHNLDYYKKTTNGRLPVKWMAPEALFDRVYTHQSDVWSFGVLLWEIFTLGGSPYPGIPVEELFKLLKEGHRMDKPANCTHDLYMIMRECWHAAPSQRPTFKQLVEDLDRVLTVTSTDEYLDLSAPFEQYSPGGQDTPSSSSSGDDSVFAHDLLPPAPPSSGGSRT
Chain of Vascular endothelial growth factor receptor 1 (Homo sapiens) (P17948 whole entry): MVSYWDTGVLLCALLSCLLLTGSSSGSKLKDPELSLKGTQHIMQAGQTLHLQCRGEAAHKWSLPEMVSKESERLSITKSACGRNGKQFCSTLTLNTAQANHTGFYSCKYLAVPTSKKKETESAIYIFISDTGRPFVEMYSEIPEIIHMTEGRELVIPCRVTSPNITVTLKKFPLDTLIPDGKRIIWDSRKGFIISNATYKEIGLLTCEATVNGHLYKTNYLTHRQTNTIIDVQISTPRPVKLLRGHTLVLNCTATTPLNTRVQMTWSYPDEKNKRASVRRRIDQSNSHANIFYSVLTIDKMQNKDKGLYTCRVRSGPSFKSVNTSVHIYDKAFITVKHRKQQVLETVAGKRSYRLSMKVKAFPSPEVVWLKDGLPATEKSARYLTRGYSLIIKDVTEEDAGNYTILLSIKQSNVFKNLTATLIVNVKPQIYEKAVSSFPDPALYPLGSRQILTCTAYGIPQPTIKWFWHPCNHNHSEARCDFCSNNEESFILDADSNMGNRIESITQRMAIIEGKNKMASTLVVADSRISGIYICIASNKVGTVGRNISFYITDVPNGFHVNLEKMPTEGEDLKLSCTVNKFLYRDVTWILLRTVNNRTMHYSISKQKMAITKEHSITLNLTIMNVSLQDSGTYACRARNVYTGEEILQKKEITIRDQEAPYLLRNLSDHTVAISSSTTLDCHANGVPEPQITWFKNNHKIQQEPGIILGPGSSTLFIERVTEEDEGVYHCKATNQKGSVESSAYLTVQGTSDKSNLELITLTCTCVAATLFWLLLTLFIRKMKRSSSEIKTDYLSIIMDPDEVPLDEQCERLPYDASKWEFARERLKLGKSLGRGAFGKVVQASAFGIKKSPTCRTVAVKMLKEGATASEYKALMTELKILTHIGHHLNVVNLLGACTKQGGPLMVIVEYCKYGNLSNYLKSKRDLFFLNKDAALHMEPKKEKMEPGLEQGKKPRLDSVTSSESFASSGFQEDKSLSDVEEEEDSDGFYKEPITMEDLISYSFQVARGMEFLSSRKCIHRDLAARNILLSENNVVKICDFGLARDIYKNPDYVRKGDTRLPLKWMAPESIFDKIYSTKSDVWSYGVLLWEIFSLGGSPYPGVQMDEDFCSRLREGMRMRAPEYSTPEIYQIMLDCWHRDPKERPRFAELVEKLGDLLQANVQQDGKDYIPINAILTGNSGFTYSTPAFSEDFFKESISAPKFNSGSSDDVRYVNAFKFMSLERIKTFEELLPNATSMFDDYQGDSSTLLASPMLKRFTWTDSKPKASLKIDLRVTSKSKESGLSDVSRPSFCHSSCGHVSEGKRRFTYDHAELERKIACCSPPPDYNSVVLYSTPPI
Chain of Fibroblast growth factor receptor 1 (Homo sapiens) (P11362 22-822 limits assumed): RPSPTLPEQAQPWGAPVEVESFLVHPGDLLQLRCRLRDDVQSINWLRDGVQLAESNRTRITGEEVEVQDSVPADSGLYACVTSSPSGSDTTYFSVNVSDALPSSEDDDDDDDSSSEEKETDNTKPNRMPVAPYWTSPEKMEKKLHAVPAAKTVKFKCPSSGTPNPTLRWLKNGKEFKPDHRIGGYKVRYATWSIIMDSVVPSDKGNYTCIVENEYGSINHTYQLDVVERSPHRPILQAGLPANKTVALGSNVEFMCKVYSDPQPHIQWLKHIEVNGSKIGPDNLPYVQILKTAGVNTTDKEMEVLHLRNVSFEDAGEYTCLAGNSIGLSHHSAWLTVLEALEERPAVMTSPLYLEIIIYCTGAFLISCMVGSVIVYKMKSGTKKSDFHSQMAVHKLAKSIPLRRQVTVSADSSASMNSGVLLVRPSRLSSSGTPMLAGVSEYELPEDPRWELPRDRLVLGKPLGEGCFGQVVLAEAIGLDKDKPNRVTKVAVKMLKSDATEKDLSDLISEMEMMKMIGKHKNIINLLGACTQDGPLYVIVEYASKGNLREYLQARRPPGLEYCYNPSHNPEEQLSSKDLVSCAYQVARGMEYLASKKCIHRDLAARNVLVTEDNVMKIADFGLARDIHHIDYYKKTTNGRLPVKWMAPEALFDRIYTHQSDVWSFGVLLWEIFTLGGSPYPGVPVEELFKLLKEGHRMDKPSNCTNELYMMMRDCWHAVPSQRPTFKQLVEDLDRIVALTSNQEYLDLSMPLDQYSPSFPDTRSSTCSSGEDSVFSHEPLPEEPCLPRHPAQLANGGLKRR
Chain of Non-receptor tyrosine-protein kinase TYK2 (Homo sapiens) (P29597 whole entry): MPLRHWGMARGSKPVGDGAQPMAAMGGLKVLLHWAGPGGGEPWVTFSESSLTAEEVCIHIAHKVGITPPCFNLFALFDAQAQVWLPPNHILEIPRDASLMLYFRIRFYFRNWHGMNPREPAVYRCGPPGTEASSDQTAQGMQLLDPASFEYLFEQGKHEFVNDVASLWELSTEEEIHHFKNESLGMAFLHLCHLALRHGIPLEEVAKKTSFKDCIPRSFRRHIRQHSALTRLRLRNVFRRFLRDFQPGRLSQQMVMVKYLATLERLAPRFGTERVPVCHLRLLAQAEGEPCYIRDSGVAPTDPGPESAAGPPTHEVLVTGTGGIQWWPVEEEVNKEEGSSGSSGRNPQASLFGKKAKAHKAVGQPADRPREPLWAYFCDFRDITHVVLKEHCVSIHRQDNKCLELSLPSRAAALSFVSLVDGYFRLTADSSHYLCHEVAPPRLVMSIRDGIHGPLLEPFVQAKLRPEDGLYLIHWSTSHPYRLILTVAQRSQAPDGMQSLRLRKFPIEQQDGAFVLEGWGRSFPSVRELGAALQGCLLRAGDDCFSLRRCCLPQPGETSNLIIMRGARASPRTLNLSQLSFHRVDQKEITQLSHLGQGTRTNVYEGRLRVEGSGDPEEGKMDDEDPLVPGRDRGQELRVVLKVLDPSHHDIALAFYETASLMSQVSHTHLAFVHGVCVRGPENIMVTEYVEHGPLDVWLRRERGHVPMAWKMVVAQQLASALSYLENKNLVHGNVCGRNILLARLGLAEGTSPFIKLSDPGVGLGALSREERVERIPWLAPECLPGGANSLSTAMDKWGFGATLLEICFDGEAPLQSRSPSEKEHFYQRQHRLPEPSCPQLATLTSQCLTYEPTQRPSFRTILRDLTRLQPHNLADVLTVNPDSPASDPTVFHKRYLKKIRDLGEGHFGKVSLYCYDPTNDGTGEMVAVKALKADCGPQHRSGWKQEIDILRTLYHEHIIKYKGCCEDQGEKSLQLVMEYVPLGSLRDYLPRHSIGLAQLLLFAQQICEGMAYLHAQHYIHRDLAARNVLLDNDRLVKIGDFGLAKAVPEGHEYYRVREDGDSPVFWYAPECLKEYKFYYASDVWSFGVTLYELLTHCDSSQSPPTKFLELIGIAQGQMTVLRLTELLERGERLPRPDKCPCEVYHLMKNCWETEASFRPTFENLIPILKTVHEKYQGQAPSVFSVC

For `Nc1nccc(-c2c(-c3ccc(F)cc3)nn3cc(C(F)(F)F)ccc23)n1`, the inhibition (as a rule, the relative decrease from the control value, in per cent) in test [1] is 7.28%; in [2] it was 5.08%; in [3], 3.62%; in test [4], -4.71%; in [5], -0.05%; in test [6], 0.61%. The inhibition in test [7] is 2.87%; in [8] it was 6.31%; in test [9], 1.74%; in [10] it was -0.28%; in test [11], 0.14%; in [12], 2.64%. Moreover, the inhibition in test [13] is 4.08%; in [14] it was -2.26%; in [15] it was 0.63%; in test [16], 2.41%; in test [17], -0.04%; in test [18] it was -7.47%. Further, the inhibition in test [19] is -2.71%; in test [20], 0.03%.
As to `O=C1Nc2ccccc2/C1=C/Nc1ccc2[nH]c(=O)[nH]c2c1`, the inhibition in test [1] came to 12.1%; in test [2], 4.03%; in test [3] it was 5.17%; in test [4], 7.8%; in test [5] it was 16.5%; in test [6], 9.08%. The inhibition in test [7] was 35%; in [8], 10%; in [9] it was 33%; in test [10] it was 1.89%; in test [11], 11.4%; in test [12], 11.3%. Besides, the inhibition in test [13] came to 26.5%; in [14] it was 11%; in [15], 30.1%; in [16], 26.6%; in test [17] it was 74%; in test [18], 17.5%. Besides, the inhibition in test [19] came out at 18.7%; in test [20] it was 5.57%.
Take `ON=C1CCc2cc(-c3nc(C4CCNCC4)[nH]c3-c3ccncc3)ccc21`: the inhibition in [1] is 0.21%; in test [2] it was 0.52%; in test [3] it was 0.86%; in [4], -5.96%; in [5], -0.14%; in [6] it was -1.99%. Also, the inhibition in [7] is 5.39%; in [8], 3.1%; in test [9] it was 2.75%; in test [11], 1.91%; in test [12], -1.48%; in [13] it was 2.99%. Besides, the inhibition was 0.48% in test [14]; 0.61% in [15]; -2.95% in test [16]; 0.24% in [17]; -4.99% in test [18]; -0.2% in [19]. Besides, the inhibition in test [20] came to 0.16%.
With `CN1CCN(C(=O)c2ccc(NC(=O)Nc3ccc(N(C)c4ccnc(Nc5ccc(CS(C)(=O)=O)cc5)n4)cc3)cc2)CC1`, the inhibition is 63.9% in test [1]; 7.35% in test [2]; 43.4% in test [3]; 0.94% in test [4]; 4.44% in [5]; 6.7% in test [6]. The inhibition in [7] stood at 12.8%; in test [8] it was 4.9%; in [9], 5.11%; in test [10] it was 4.73%; in test [11] it was 3.43%; in [12], 5.31%. The inhibition stood at 26.3% in test [13]; 21.4% in [14]; 43.5% in test [15]; 64.7% in test [16]; 83.9% in test [17]; 0.6% in test [18]. Also, the values for the inhibition in test [19] and in test [20] were 21.6% and 2.23%, respectively.
In the case of `Nc1nccc(-c2c(-c3ccc(F)cc3)ncn2CCCN2CCOCC2)n1`, the inhibition in test [1] turned out to be 5.14%; in test [2], 3.13%; in test [3], 2.03%; in test [4], 1.48%; in [5], 1.16%; in test [6], 2.81%. Besides, the inhibition is 5.14% in [7]; 4.29% in test [8]; 2.08% in test [9]; -1.03% in [11]; 2.89% in [12]; 3.22% in test [13]. Also, the inhibition is 0.15% in [14]; -0.18% in test [15]; -0.59% in test [16]; 3.31% in [17]; -5.08% in test [18]; -1.83% in test [19]. The inhibition in test [20] came to 3.82%.
As to `CCCN1CCCC(c2ccc(Nc3nc(Nc4cc(F)ccc4C(N)=O)c4cc[nH]c4n3)c(OC)c2)C1` (stereo not drawn), the inhibition was determined as 84.4% in test [1]; 61.4% in test [2]; 81.3% in [3]; 3.11% in test [4]; 3.44% in [5]; 4.31% in [6]. Moreover, the inhibition was determined as 5.74% in test [7]; 5.86% in test [8]; 4.56% in [9]; 0.72% in [10]; 12.2% in test [11]; 4.94% in [12]. Also, the inhibition in test [13] was 7.28%; in test [14], 2.54%; in test [15], 0.66%; in test [16], 3.86%; in test [17], 13.1%; in test [18], 5.98%. Also, the inhibition in test [19] is -3.62%; in [20], 4.74%.
`Nc1ccc(C#Cc2cncnc2Nc2ccc(OCc3cccc(F)c3)c(Cl)c2)cc1`: the inhibition in test [1] is 1.48%; in [2], 2.44%; in test [3], 2.24%; in test [4], 2.53%; in test [5] it was 4.37%; in [6], 3.89%. Further, the inhibition in [7] stood at 4.27%; in test [8] it was 3.12%; in [9], 4.49%; in [10], 2.37%; in test [11] it was 1.61%; in test [12] it was 3.78%. The inhibition came to 4.78% in test [13]; 0.39% in test [14]; 1.35% in test [15]; 0.49% in test [16]; 2.64% in [17]; 1.46% in [18]. The results for the inhibition in test [19] and in test [20] were -2.76% and 2.47%, respectively.
